# PubChem BioAssay (Tox21)
# Inconclusive results are not listed. Values without a mark were called inactive. Calls follow the shape of the dose curve; as a rule, active = well fitted cell-killing curve with a large enough effect in the repeat runs; inconclusive = weak or mixed curves, or effect the other way; inactive = no such curve, though single readings can be large or run the other way.
# Test: qHTS assay to identify small molecule agonists of the farnesoid-X-receptor (FXR) signaling pathway - cell viability counter screen (AID 743218); also: nearly all actives have a fitted effect of over 45% in size
# Details: FXR-bla HEK293T viability, CellTiter-Glo luminescence, 16 h; series mostly up to 62.6 µM; viability change, negative = cytotoxic: at the top concentration
# Text: U.S. Tox21 Program National Center for Advancing Translational Sciences [NCATS] NIH Chemical Genomics Center [NCGC] U.S. Environmental Protection Agency [EPA] National Institutes of Environmental Health Sciences [NIEHS] National Toxicology Program [NTP] U.S. Food and Drug Administration [FDA] Tox21 Assay Overview: The farnesoid-X-receptor (FXR), a nuclear hormone receptor, is highly expressed in liver, intestine, kidney and adrenal cortex. Natural ligands of FXR are the bile acids (Cholic acid, Chenodeoxy cholic acid etc). FXR is an important regulator of diverse metabolic pathways, including the bile acid homeostasis, lipid and glucose metabolisms. FXR regulates the expression of target genes by binding either as a monomer or as a heterodimer with the retinoid X receptor (RXR). Numerous studies have reported that FXR exerts protective function during cholestasis, diabetes, liver regeneration, and cancer. To identify compounds that activate FXR signaling, GeneBLAzer FXR-UAS-bla HEK 293T cell line (Invitrogen, Carlsbad, CA) containing a beta-lactamase reporter gene under the control of a UAS response element was used to screen the Tox21 10K compound library. The cytotoxicity of the Tox21 compound library against the FXR-bla cell line was tested in parallel by measuring the cell viability using CellTiter-Glo assay in the same wells.
# Tox21 Assay Protocol Summary: FXR-bla cells were dispensed at 5000 cells/5uL/well in 1536-well black wall/clear bottom plates using a Multidrop Combi (Thermo Fisher Scientific, Waltham, MA) dispenser. After the assay plates were incubated at 37 C and 5% CO2 for 5 h, 23 nL of compounds dissolved in DMSO, positive controls or DMSO only was transferred to the assay plate by a Pintool station (Kalypsys, San Diego, CA). The assay plates were incubated at 37C for 16 h. After 1 uL of LiveBLAzerTM B/G FRET substrate was added using a Bioraptr Flying Reagent Dispenser (FRD) workstation (Beckman Coulter, Indianapolis, IN), the plates were incubated at room temperature for 2 h, and fluorescence intensity was measured by an Envision plate reader (PerkinElmer, Shelton, CT). For cell viability readout that measures cytotoxicity, 4uL/well of CellTiter-Glo reagent was added into the assay plates using a Bioraptr FRD. After 30 min incubation at room temperature, the luminescence intensity in the plates was measured using a ViewLux plate reader (PerkinElmer).
# % is scaled to controls: 0 for no effect and ±100 for the full control effect.
row,Compound,"viability change, negative = cytotoxic"
1,CCCCN1C(=O)c2ccccc2C1=O,6.31% [at 81.1 µM]
2,CC(=O)Nc1ccc(S(=O)(=O)Nc2cc(C)on2)cc1,0.27%
3,C[Si](C)(C)O[Si](O)(O)O,16.5%
4,C=CC(C)(CCC=C(C)C)OC(=O)C(C)C (stereo not given),1.41%
5,COC(C)(C)CC(C)=O,-8.94%
6,CC(O)CCCCn1c(=O)c2c(ncn2C)n(C)c1=O (stereo not given),7.64%
7,CCC(=O)OCCOc1ccccc1,0.879%
8,COC(=O)c1ccccc1Cl,0.495%
9,COCc1nnc(-c2ccc[n+]([O-])c2)n1-c1c(Cl)c(Cl)cc2[nH]c(=O)c(=O)[nH]c12,-3.84%
10,CC(O)C(CO)C(C)O (stereo not given),-5% [at 81.1 µM]
11,CNC(=O)c1c(I)c(NC(C)=O)c(I)c(C(=O)O)c1I,-11.4%
12,CC(=O)c1ccc2ccc3ccccc3c2c1,4.21%
13,O=C(O)CCCCCCCCCC(=O)O,-15.3%
14,NNC(=O)OCc1ccccc1,-5.35%
15,CCNC(=O)C(C)OC(=O)Nc1ccccc1 (stereo not given),-10.7%
16,CCOC(=O)c1ccc(N(C)C)cc1,19.4%
17,O=C(O)Cc1c(Cl)ccc(Cl)c1Cl,-1.23%
18,O=S(=O)(O)c1ccc(Cl)cc1,2.67%
19,CC(=O)SC[C@@H](C)C(=O)N1CCC[C@H]1C(=O)N[C@@H](Cc1ccccc1)C(=O)O,7.14%
20,COC(=O)c1cc(Cl)c(NC(C)=O)cc1OC,8.56%

row,Compound,"viability change, negative = cytotoxic"
1,COC(=O)c1c(C)cc(O)c(C)c1O,3.86%
2,COc1cc(NS(=O)(=O)c2ccc(N)cc2)ncn1,6.66%
3,CN1C(CCl)Nc2cc(Cl)c(S(N)(=O)=O)cc2S1(=O)=O (stereo not given),5.28%
4,C/C=C(\C)C=O,-13.5% [at 81.1 µM]
5,O=c1c(O)c(O)c1=O,-0.924%
6,Cc1ccc(Br)cc1,6.64%
7,O=Cc1ccccc1S(=O)(=O)O,10.7%
8,CC(=O)c1ccc(O)c(C(N)=O)c1,4.06%
9,CCCCCCCCOCCC#N,19.6%
10,Cc1ccc2cccnc2c1,-2.09%
11,O=C(O)COc1ccc2ccccc2c1,9.29%
12,C=CCCCCCCCCOC(C)=O,7.43%
13,CC(CC(=O)Cl)CC(C)(C)C (stereo not given),3.94% [at 81.1 µM]
14,C=CC(=O)CC,1.15% [at 81.1 µM]
15,CCOC(=O)[C@H](CCc1ccccc1)N[C@H]1CS[C@H](c2cccs2)CN(CC(=O)O)C1=O,-1.07%
16,CCOCCOCCOC(C)=O,-4.73% [at 81.1 µM]
17,CCOc1ccccc1OCCN[C@H](C)Cc1ccc(OC)c(S(N)(=O)=O)c1,-0.778%
18,CCOC(=O)CN1CCCC1=O,2.91%
19,NNC(=O)CCCCC(=O)NN,5.42%
20,C=CCN1CCc2nc(N)sc2CC1,-0.796%
